# Experimental data reported in PubChem BioAssay (NCATS).
# Inconclusive results are not listed. Activity calls are given as the source filed them. Calls follow the shape of the dose curve; as a rule, active = well fitted curve in the direction sought with a large enough effect; inconclusive = small, poorly fitted or top-dose-only effect, or another doubt; inactive = no such curve, though single readings can be large; an effect the other way counts as inactive or inconclusive.
# How the values were obtained:
# [1] = NS1 protein of Zika virus - qHTS assay to identify small molecule inhibitors in human HEK 293 cells (AID 1347053); also: nearly all actives have a fitted effect of over 55% in size
# Method in brief: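 HEK 293 cells pretreated with compound for 1 h, then infected with ZIKV MR766 (MOI 0.5) for 24 h at 37 C. NS1 detected by TR-FRET with two anti-NS1 antibodies; normalized to uninfected (0%) and infected (100%) wells.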
# [2] = qHTS of pediatric cancer cell lines to identify multiple opportunities for drug repurposing: Primary screen for TC32 cells (AID 1347089); also: nearly all actives have a fitted effect of over 60% in size
# Method in brief: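 Measured quantity: luminescence from CellTiter-Glo, reflecting metabolically active TC32 cells following 48 h of compound. Curves came straight from multi-point titrations, with 8 or 11 points in primary and 11 in confirmatory screening.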
# [3] = qHTS of pediatric cancer cell lines to identify multiple opportunities for drug repurposing: Primary screen for DAOY cells (AID 1347090); also: nearly all actives have a fitted effect of over 55% in size
# Method in brief: (§1)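 Cell viability, CellTiter-Glo luminescence; 500-1,000 cells/well, 8- or 11-point titration, 48 h compound exposure at 37 degrees C, 5% CO2. Controls: DMSO neutral, bortezomib 2.3 µM final as positive.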
# [4] = qHTS of pediatric cancer cell lines to identify multiple opportunities for drug repurposing: Primary screen for A673 cells (AID 1347092); also: nearly all actives have a fitted effect of over 45% in size
# Method in brief: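 Cells are plated, rested 5 h, dosed by pintool, incubated 48 h, then lysed with CellTiter-Glo and read by luminescence. DMSO is the neutral control; bortezomib at 2.3 uM final is the positive control.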
# [5] = qHTS of pediatric cancer cell lines to identify multiple opportunities for drug repurposing: Primary screen for BT-37 cells (AID 1347094)
# Method in brief: (§2)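 Cells seeded at 500-1,000 cells/well in growth media, rested 5 hours at 37 degrees C, 5% CO2, then dosed; MIPE compounds at 11-point (from 0.78 nM) and NPC at 8-point (from 0.59 nM) final concentrations. Viability by CellTiter-Glo luminescence after 48 hours.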
# [6] = qHTS of pediatric cancer cell lines to identify multiple opportunities for drug repurposing: Primary screen for NB-EBc1 cells (AID 1347095)
# Method in brief: as §2
# [7] = qHTS of pediatric cancer cell lines to identify multiple opportunities for drug repurposing: Primary screen for U-2 OS cells (AID 1347096); also: nearly all actives have a fitted effect of over 50% in size
# Method in brief: (§3)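 Cells (500-1,000/well) rested 5 h, then received compounds for 48 h; metabolically active cells were measured by CellTiter-Glo luminescence. Final concentrations spanned up to 46 µM (MIPE, 11-point) or 0.59 nM-46 µM (NPC, 8-point) in primary screens, 11-point in follow-ups.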
# [8] = qHTS of pediatric cancer cell lines to identify multiple opportunities for drug repurposing: Primary screen for Saos-2 cells (AID 1347097); also: nearly all actives have a fitted effect of over 40% in size
# Method in brief: as §2
# [9] = qHTS of pediatric cancer cell lines to identify multiple opportunities for drug repurposing: Primary screen for SK-N-SH cells (AID 1347098); also: nearly all actives have a fitted effect of over 65% in size
# Method in brief: as §3
# [10] = qHTS of pediatric cancer cell lines to identify multiple opportunities for drug repurposing: Primary screen for NB1643 cells (AID 1347099); also: nearly all actives have a fitted effect of over 50% in size
# Method in brief: as §2
# [11] = qHTS of pediatric cancer cell lines to identify multiple opportunities for drug repurposing: Primary screen for Rh18 cells (AID 1347102); also: nearly all actives have a fitted effect of over 65% in size
# Method in brief: as §3
# [12] = qHTS of pediatric cancer cell lines to identify multiple opportunities for drug repurposing: Primary screen for SJ-GBM2 cells (AID 1347091)
# Method in brief: as §1
# [13] = qHTS of pediatric cancer cell lines to identify multiple opportunities for drug repurposing: Primary screen for SK-N-MC cells (AID 1347093)
# Method in brief: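 Metabolically active cells were quantified by ATP-dependent luminescence (CellTiter-Glo, 15 min at room temperature) following 48 h treatment. Cells had been plated at 500-1,000 per well and settled for 5 h beforehand.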
# [14] = qHTS of pediatric cancer cell lines to identify multiple opportunities for drug repurposing: Primary screen for LAN-5 cells (AID 1347100)
# Method in brief: as §3
# [15] = qHTS of pediatric cancer cell lines to identify multiple opportunities for drug repurposing: Primary screen for BT-12 cells (AID 1347101); also: nearly all actives have a fitted effect of over 25% in size
# Method in brief: as §3
# Potency is read from the fitted curve at half-maximal effect.
Compound,Potency [1],Potency [2],Potency [3],Potency [4],Potency [5],Potency [6],Potency [7],Potency [8],Potency [9],Potency [10],Potency [11],Potency [12],Potency [13],Potency [14],Potency [15]
C[C@]12CCC(=O)C=C1[C@@H]1CC1[C@H]1[C@H]3[C@@H]4C[C@H]4[C@@]4(CCC(=O)O4)[C@@]3(C)CC[C@H]12 (some centres undefined),inactive,inactive,inactive,inactive,inactive,inactive,inactive,inactive,inactive,inactive,inactive,–,–,–,–
COc1cc(O)c2c(c1)C1OC1C[C@H](O)[C@H](O)C(=O)C=CC[C@H](C)OC2=O (some centres undefined),11.8 µM (active),–,7.43 µM (active),5.9 µM (active),19.3 µM (active),5.9 µM (active),18.7 µM (active),10.5 µM (active),6.07 µM (active),2.96 µM (active),16.6 µM (active),8.33 µM (active),2.35 µM (active),5.26 µM (active),13.7 µM (active)
C[C@H](NCc1ccc(OCc2cccc(F)c2)cc1)C(N)=O,23.5 µM (active),18.6 µM (active),–,5.9 µM (active),19.3 µM (active),10.5 µM (active),18.7 µM (active),16.6 µM (active),30.4 µM (active),14.8 µM (active),20.9 µM (active),10.5 µM (active),2.64 µM (active),7.43 µM (active),–
NS(=O)(=O)OC[C@@H]1C[C@@H](n2ccc3c(N[C@H]4CCc5ccccc54)ncnc32)C[C@H]1O,inactive,1.65 µM (active),0.59 µM (active),0.148 µM (active),–,–,–,–,inactive,6.62 µM (active),–,0.296 µM (active),0.0935 µM (active),0.833 µM (active),–
N=c1ccn2c(n1)O[C@H]1[C@@H](O)[C@@H](CO)O[C@H]12,inactive,1.04 µM (active),–,0.372 µM (active),0.611 µM (active),11.8 µM (active),inactive,inactive,–,9.35 µM (active),inactive,–,11.8 µM (active),3.32 µM (active),–
COc1cc([C@@H]2c3cc4c(cc3[C@@H](O[C@@H]3O[C@@H]5CO[C@@H](c6cccs6)O[C@@H]5[C@H](O)[C@@H]3O)[C@H]3COC(=O)[C@H]23)OCO4)cc(OC)c1O,0.296 µM (active),–,0.372 µM (active),0.372 µM (active),0.217 µM (active),0.0372 µM (active),3.72 µM (active),0.59 µM (active),5.41 µM (active),0.132 µM (active),–,0.118 µM (active),0.0935 µM (active),0.0372 µM (active),6.11 µM (active)
CN1[C@H]2CC(OC(=O)[C@@H](CO)c3ccccc3)C[C@H]1[C@H]1O[C@H]12 (some centres undefined),–,inactive,inactive,inactive,inactive,inactive,inactive,inactive,inactive,–,inactive,inactive,inactive,inactive,inactive
CCOc1cc2ncc(C#N)c(Nc3ccc(OCc4ccccn4)c(Cl)c3)c2cc1NC(=O)C=CCN(C)C,inactive,–,–,0.0743 µM (active),1.09 µM (active),0.332 µM (active),–,1.18 µM (active),0.121 µM (active),0.59 µM (active),–,1.18 µM (active),0.105 µM (active),1.48 µM (active),1.93 µM (active)
O=C(Nc1cc2cc[nH]c2cn1)c1ccccc1,inactive,–,14.8 µM (active),7.43 µM (active),7.69 µM (active),13.2 µM (active),–,11.8 µM (active),19.2 µM (active),14.8 µM (active),11.8 µM (active),14.8 µM (active),11.8 µM (active),14.8 µM (active),6.85 µM (active)
Cc1[nH]c(C=C2C(=O)Nc3ccccc32)c(C)c1CCC(=O)O,inactive,7.39 µM (active),2.96 µM (active),1.18 µM (active),0.863 µM (active),0.148 µM (active),–,3.32 µM (active),0.541 µM (active),3.32 µM (active),23.5 µM (active),–,0.59 µM (active),0.132 µM (active),7.69 µM (active)
Cc1cncc2cccc(S(=O)(=O)N3CCCN(C(=O)CN)C[C@@H]3C)c12,inactive,10.4 µM (active),–,14.8 µM (active),inactive,–,inactive,–,–,inactive,inactive,–,–,1.48 µM (active),–
